Read-out in experiment [1]: urokinase plasminogen activator (uPA), PLAU (gene 5328)
As to the kind of experiment: BSK_KF3CT_uPA: BioMAP Diversity Plus: KF3CT Assay for urokinase plasminogen activator (uPA) Biomarker Activity (AID 2283075). The note with it: primary human keratinocytes with fibroblasts; actives raise or lower the signal. An outline of the steps: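 ELISA readout of uPA, analyzed for signal gain or loss relative to DMSO, from a human primary keratinocyte–foreskin fibroblast co-culture measured 24 h after chemical treatment.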

Read-out in experiment [2]: CD40, CD40 (gene 958)
The experiment in a line: BSK_LPS_CD40: BioMAP Diversity Plus: LPS Assay for CD40 Biomarker Activity (AID 2283076). The note with it: primary human HUVEC with PBMC; actives raise or lower the signal. An outline of the steps:
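Primary human umbilical vein endothelial cells co-cultured with peripheral blood mononuclear cells, LPS-stimulated, were dosed with chemical and read 24 h later. CD40 levels were measured by ELISA and fitted bidirectionally against DMSO as negative control and baseline.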

Read-out in experiment [3]: E-selectin (Homo sapiens) (UniProt P16581)
The experiment in a line: BSK_LPS_Eselectin: BioMAP Diversity Plus: LPS Assay for Eselectin Biomarker Activity (AID 2283077). The note with it: primary human HUVEC with PBMC; actives raise or lower the signal. An outline of the steps:
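Human umbilical vein endothelial cells co-cultured with peripheral blood mononuclear cells under LPS stimulation; E-selectin measured by ELISA 24 h after chemical dosing. Activity fitted bidirectionally against DMSO as negative control and baseline.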

Read-out in experiment [4]: Interleukin-8 (IL8), CXCL8 (gene 3576)
The experiment in a line: BSK_LPS_IL8: BioMAP Diversity Plus: LPS Assay for Interleukin-8 (IL8) Biomarker Activity (AID 2283078). The note with it: primary human HUVEC with PBMC; actives raise or lower the signal. An outline of the steps:
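Human umbilical vein endothelial cells co-cultured with PBMC were stimulated with LPS; IL-8 levels were measured by ELISA 24 h after chemical dosing. Activity was fitted bidirectionally against DMSO as negative control and baseline.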

A short description of experiment [5]: BSK_LPS_SRB: Viability Assessment in the BioMAP Diversity Plus: LPS Assay (AID 2283079).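 Note: total protein by sulforhodamine B absorbance as a cytotoxicity measure; measured one day after compound addition; fitted in both directions against DMSO so loss or gain of signal counts.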 The note with it: primary human HUVEC with PBMC. An outline of the steps:
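Human umbilical vein endothelial cells co-cultured with PBMC (LPS system) were dosed for 24 h. Total protein was stained with 0.1% sulforhodamine B after 10% TCA fixation, read at 560 nm, and fitted bidirectionally against DMSO baseline.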

Read-out in experiment [6]: Interleukin-1 alpha (IL1a), IL1A (gene 3552)
The experiment in a line: BSK_LPS_IL1a: BioMAP Diversity Plus: LPS Assay for Interleukin-1 alpha (IL1a) Biomarker Activity (AID 2283080). The note with it: primary human HUVEC with PBMC; actives raise or lower the signal. An outline of the steps:
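Human umbilical vein endothelial cells co-cultured with peripheral blood mononuclear cells were LPS-stimulated and exposed to test chemicals for 24 h. IL-1 alpha was quantified by ELISA, with bidirectional curve fitting against DMSO as the negative control and baseline.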

Read-out in experiment [7]: Monocyte Chemoattractant Protein-1 (MCP1), CCL2 (gene 6347)
As to the kind of experiment: BSK_LPS_MCP1: BioMAP Diversity Plus: LPS Assay for Monocyte Chemoattractant Protein-1 (MCP1) Biomarker Activity (AID 2283081).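 For AC50: co-culture stimulated with LPS; secreted MCP-1 protein quantified by ELISA in culture supernatant.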 The note with it: primary human HUVEC with PBMC; actives raise or lower the signal. An outline of the steps:
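HUVEC plus PBMC co-culture (human primary cells, LPS system) exposed to test chemical for 24 h; MCP-1 measured by ELISA. Bidirectional curve fitting against DMSO baseline; parallel SRB total-protein staining flags overt cytotoxicity.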

The nature of experiment [8]: BSK_LPS_PGE2: BioMAP Diversity Plus: LPS Assay for Prostaglandin E2 (PGE2) Biomarker Activity (AID 2283082). The note with it: primary human HUVEC with PBMC; actives raise or lower the signal. An outline of the steps:
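LPS-activated HUVEC/PBMC co-culture; cmpd dosed, 24 h; PGE2 by ELISA; bidirectional fit vs DMSO; SRB (0.1%, TCA-fixed, 560 nm) in parallel plates for overt cytotox.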

Read-out in experiment [9]: Macrophage colony-stimulating factor (MCSF), CSF1 (gene 1435)
The experiment in a line: BSK_LPS_MCSF: BioMAP Diversity Plus: LPS Assay for Macrophage colony-stimulating factor (MCSF) Biomarker Activity (AID 2283083). The note with it: primary human HUVEC with PBMC; actives raise or lower the signal. An outline of the steps:
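Human umbilical vein endothelial cells co-cultured with peripheral blood mononuclear cells were exposed to compound for 24 h. M-CSF levels were measured by ELISA, and bidirectional curve fitting used DMSO as the negative control and baseline.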

Read-out in experiment [10]: Tumor necrosis factor (Homo sapiens) (UniProt P01375)
The experiment in a line: BSK_LPS_TNFa: BioMAP Diversity Plus: LPS Assay for Tumour Necrosis Factor alpha (TNFa) Biomarker Activity (AID 2283085). The note with it: primary human HUVEC with PBMC; actives raise or lower the signal. An outline of the steps:
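Read-out is ELISA of TNFa in primary human endothelial cell–PBMC co-cultures at 24 h after compound. Activity in either direction was fitted against DMSO.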

Read-out in experiment [11]: Vascular cell adhesion molecule 1 (VCAM1), VCAM1 (gene 7412)
As to the kind of experiment: BSK_LPS_VCAM1: BioMAP Diversity Plus: LPS Assay for Vascular cell adhesion molecule 1 (VCAM1) Biomarker Activity (AID 2283086). The note with it: primary human HUVEC with PBMC; actives raise or lower the signal. An outline of the steps:
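HUVEC + PBMC co-culture, LPS system; compound 24 h; VCAM-1 by ELISA; bidirectional fit vs DMSO control; parallel SRB (0.1%, TCA-fixed, 560 nm) for cytotoxicity.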

Read-out in another experiment: CD38, CD38 (gene 952)
The experiment in a line: BSK_SAg_CD38: BioMAP Diversity Plus: SAg Assay for CD38 Biomarker Activity (AID 2283087). The note with it: primary human HUVEC with PBMC; actives raise or lower the signal. An outline of the steps:
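Human HUVEC plus PBMC co-culture stimulated with superantigen; CD38 measured by ELISA 24 h after chemical dosing. Fluorescence read-out, bidirectional fit against DMSO; cytotoxicity tracked in parallel by SRB and Alamar Blue.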

Read-out in experiment [12]: CD40, CD40 (gene 958)
As to the kind of experiment: BSK_SAg_CD40: BioMAP Diversity Plus: SAg Assay for CD40 Biomarker Activity (AID 2283088). The note with it: primary human HUVEC with PBMC; actives raise or lower the signal. An outline of the steps:
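Human umbilical vein endothelial cells co-cultured with PBMC; CD40 levels measured by ELISA with fluorescence read-out 24 h after chemical dosing. Gain or loss of signal fitted bidirectionally against DMSO baseline.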

Read-out in the next experiment: CD69, CD69 (gene 969)
The experiment in a line: BSK_SAg_CD69: BioMAP Diversity Plus: SAg Assay for CD69 Biomarker Activity (AID 2283089).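 For AC50: cell surface CD69 protein quantified by ELISA with fluorescence detection.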 The note with it: primary human HUVEC with PBMC; actives raise or lower the signal. An outline of the steps:
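Endothelial/PBMC co-culture; chemical added; 24 h incubation; CD69 ELISA with fluorescence detection; bidirectional fit vs DMSO.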

Read-out in experiment [13]: Monocyte Chemoattractant Protein-1 (MCP1), CCL2 (gene 6347)
The experiment in a line: BSK_SAg_MCP1: BioMAP Diversity Plus: SAg Assay for Monocyte Chemoattractant Protein-1 (MCP1) Biomarker Activity (AID 2283090). The note with it: primary human HUVEC with PBMC; actives raise or lower the signal. An outline of the steps:
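MCP-1 levels in the endothelial–PBMC SAg co-culture were quantified by ELISA at 24 h post-dosing; both increases and decreases versus DMSO scored. Cytotoxicity monitored by SRB total protein in parallel cultures.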

Read-out in experiment [14]: E-selectin (Homo sapiens) (UniProt P16581)
As to the kind of experiment: BSK_SAg_Eselectin: BioMAP Diversity Plus: SAg Assay for Eselectin Biomarker Activity (AID 2283091). The note with it: primary human HUVEC with PBMC; actives raise or lower the signal. An outline of the steps: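 HUVEC co-cultured with PBMC, compound dosed then read at 24 h; E-selectin measured by ELISA. Activity fitted bidirectionally against DMSO as negative control and baseline.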

Read-out in experiment [15]: Monokine induced gamma interferon (MIG), CXCL9 (gene 4283)
The experiment in a line: BSK_SAg_MIG: BioMAP Diversity Plus: SAg Assay for Monokine induced gamma interferon (MIG) Biomarker Activity (AID 2283092). The note with it: primary human HUVEC with PBMC; actives raise or lower the signal. An outline of the steps:
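Measures CXCL9 protein by ELISA in a human vascular primary-cell co-culture (umbilical vein endothelium with PBMC) 24 h after chemical addition. Activity is scored up or down from the DMSO control.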

Experiment [16] in a line: BSK_SAg_PBMCCytotoxicity: PBMC Cytotoxicity Assessment in the BioMAP Diversity Plus: SAg Assay (AID 2283093).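 For AC50: PBMC superantigen activated with SEB plus TSST-1 one hour after compound addition.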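 Note: PBMC viability measured as Alamar Blue reduction fluorescence at 546/580 nm; fitted both ways against DMSO so a hit may be loss or gain of signal.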 The note with it: primary human HUVEC with PBMC. An outline of the steps:
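Compound added to 75,000 PBMC/well for 1 h; SEB and TSST-1 then added at 20 ng/mL final each; 90 h incubation; Alamar Blue 6 h; read 546/580 nm ex/em. Activity fitted bidirectionally relative to DMSO baseline.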

Read-out in experiment [17]: Interleukin-8 (IL8), CXCL8 (gene 3576)
The experiment in a line: BSK_SAg_IL8: BioMAP Diversity Plus: SAg Assay for Interleukin-8 (IL8) Biomarker Activity (AID 2283094). The note with it: primary human HUVEC with PBMC; actives raise or lower the signal. An outline of the steps: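 ELISA read-out of IL-8 in a primary human vascular co-culture (umbilical vein endothelium plus PBMC), taken 24 h after compound addition. Values derive from bidirectional fits against DMSO negative controls.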

This passage reports outcome and AC50 results from PubChem BioAssay (EPA / NIEHS).

Activity calls are given as the source filed them. Rule for the calls: active = hit-call score of the fitted dose curve at least 0.9, where 1 is the maximum; inactive = score below 0.9.

Sequence of Tumor necrosis factor (Homo sapiens) (P01375 whole entry, looked up): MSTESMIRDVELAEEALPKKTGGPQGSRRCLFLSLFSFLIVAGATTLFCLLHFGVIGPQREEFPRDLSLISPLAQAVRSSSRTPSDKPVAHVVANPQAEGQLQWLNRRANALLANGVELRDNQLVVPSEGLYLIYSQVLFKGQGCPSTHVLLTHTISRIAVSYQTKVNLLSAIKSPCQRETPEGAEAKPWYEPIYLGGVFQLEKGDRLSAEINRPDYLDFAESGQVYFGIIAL
Sequence of E-selectin (Homo sapiens) (P16581 whole entry, looked up): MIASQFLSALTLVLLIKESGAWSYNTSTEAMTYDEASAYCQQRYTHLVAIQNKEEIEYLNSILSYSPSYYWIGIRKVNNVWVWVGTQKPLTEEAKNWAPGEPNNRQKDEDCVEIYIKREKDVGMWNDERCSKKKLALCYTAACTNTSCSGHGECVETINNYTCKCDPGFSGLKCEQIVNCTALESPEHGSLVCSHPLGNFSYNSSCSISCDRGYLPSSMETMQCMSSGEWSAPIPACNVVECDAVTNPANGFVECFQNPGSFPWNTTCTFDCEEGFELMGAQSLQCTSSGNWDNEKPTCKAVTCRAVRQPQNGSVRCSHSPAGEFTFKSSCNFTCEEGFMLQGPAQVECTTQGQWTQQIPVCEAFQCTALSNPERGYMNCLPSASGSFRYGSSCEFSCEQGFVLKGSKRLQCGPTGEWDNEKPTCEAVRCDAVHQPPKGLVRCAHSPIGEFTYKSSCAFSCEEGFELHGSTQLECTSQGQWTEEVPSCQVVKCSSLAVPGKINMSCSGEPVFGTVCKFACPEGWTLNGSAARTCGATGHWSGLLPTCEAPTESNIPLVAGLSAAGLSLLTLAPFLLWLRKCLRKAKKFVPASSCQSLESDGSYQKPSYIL

In the case of `C=CCCCCCCCCCCCC`, the outcome in experiment [1] is “inactive”; with CD40, CD40 (gene 958) [2] it was “inactive”; in experiment [3] it was “inactive”; in experiment [4], “inactive”; in experiment [5] it was “inactive”; in experiment [6], “inactive”. Further, the outcome in experiment [7] was “inactive”; in experiment [8], “inactive”; in [9], “inactive”; in [10], “inactive”; in [11], “inactive”; with CD38, CD38 (gene 952) it was “inactive”. Besides, the outcome in the experiment with CD40, CD40 (gene 958) [12] was “inactive”; with CD69, CD69 (gene 969), “inactive”; in experiment [13], “inactive”; in experiment [14], “inactive”; in experiment [15], “inactive”; in experiment [16] it was “inactive”. The result in [17] was inactive.
`CCOCCOCCO`: the outcome in experiment [1] is “inactive”; with CD40, CD40 (gene 958) [2], “inactive”; in [3], “inactive”; in experiment [4] it was “inactive”; in [5] it was “inactive”; in experiment [6], “inactive”. Besides, the outcome in [7] was “inactive”; in [8], “inactive”; in experiment [9], “inactive”; in experiment [10], “inactive”; in experiment [11], “inactive”; with CD38, CD38 (gene 952), “inactive”. Further, the outcome was “inactive” with CD40, CD40 (gene 958) [12]; “inactive” with CD69, CD69 (gene 969); “inactive” in experiment [13]; “inactive” in experiment [14]; “inactive” in [15]; “inactive” in experiment [17].
In the case of `CCc1cc(C2=C(C(=O)O)N(c3ccccc3C(F)(F)F)S(=O)(=O)c3ccccc32)cc2c1OCO2`, the outcome in experiment [1] was “inactive”; with CD40, CD40 (gene 958) [2] it was “inactive”; in experiment [3] it was “inactive”; in [4] it was “inactive”; in experiment [5] it was “inactive”; in experiment [6] it was “inactive”. For the same molecule, the outcome in experiment [7] is “inactive”; in experiment [8] it was “inactive”; in experiment [9], “inactive”; in experiment [10], “inactive”; in experiment [11] it was “inactive”; in the experiment with CD40, CD40 (gene 958) [12], “inactive”. Also, the outcome in experiment [13], in experiment [14], in experiment [15] and in experiment [17] was inactive. The AC50 was 19.8 µM (active) with CD38, CD38 (gene 952) and 11.1 µM (active) in the experiment with CD69, CD69 (gene 969).
With `COc1ccc(OC(F)(F)F)cc1CN[C@H]1CCCN[C@H]1c1ccccc1`, the outcome in experiment [1], in experiment [3], in [6], in experiment [8], in experiment [9] and in experiment [10] was inactive. Also, the outcome in the experiment with CD38, CD38 (gene 952) is “inactive”; with CD40, CD40 (gene 958) [12], “inactive”; in experiment [13], “inactive”; in experiment [14], “inactive”; in experiment [15], “inactive”. Moreover, the AC50 is 26.6 µM (active) with CD40, CD40 (gene 958) [2]; 9.98 µM (active) in experiment [4]; 20 µM (active) in experiment [5]; 7.98 µM (active) in experiment [7]; 14.6 µM (active) in [11]; 20 µM (active) with CD69, CD69 (gene 969). For the same molecule, the AC50 in experiment [16] was 26.6 µM (active); in experiment [17], 12.4 µM (active).

What is called AC50 is the concentration at which the activity in the assay is half-maximal.
